# Reference: PubChem BioAssay AID1159580 (chemical genetic matrix, 2015)
# Screen size: about 5,500 compounds; about 2,000 (36%) were called active. About 18% were inconclusive and are not listed. Some of the results follow. A number with no mark means an inactive call. No stated cut-off is given here; in the data, active means normalized growth mostly below about 0.91 (no sharp cut-off); inconclusive means no clear call, values can overlap the other calls; inactive means mostly above about 0.92.
# Assay: chemical genetic growth profiling, strain panel (AID 1159580);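 further: tested at 20 µM; growth read once vehicle control cultures reached saturation at 30 °C; 1 = growth at the plate median or of vehicle wells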
# Details: S. cerevisiae deletion strains, growth OD
smiles,measurement,setting,value
CCOP(=S)(OCC)Oc1nc(Cl)c(Cl)cc1Cl,normalized growth,"locus YAL013W, strain DEP1, stronger effect = lower value",1.01
same,normalized growth,"locus YAL021C, strain ccr4, stronger effect = lower value",0.974
same,normalized growth,"locus YAL026C, strain drs2, stronger effect = lower value",0.941
same,normalized growth,"locus YAL030W, strain snc1, stronger effect = lower value",0.951
same,normalized growth,"locus YBL061C, strain skt5, stronger effect = lower value",0.964
same,normalized growth,"locus YBR009C, strain hhf1, stronger effect = lower value",0.873 (active)
same,normalized growth,"locus YBR021W, strain FUR4, stronger effect = lower value",1.01
same,normalized growth,"locus YBR023C, strain chs3, stronger effect = lower value",0.963
same,normalized growth,"locus YBR171W, strain sec66, stronger effect = lower value",0.95
same,normalized growth,"locus YBR229C, strain ROT2, stronger effect = lower value",0.997
same,normalized growth,"locus YBR231C, strain swc5, stronger effect = lower value",0.963
same,normalized growth,"locus YBR279W, strain paf1, stronger effect = lower value",0.98
same,normalized growth,"locus YCL011C, strain gbp2, stronger effect = lower value",0.938
same,normalized growth,"locus YCL016C, strain dcc1, stronger effect = lower value",0.981
same,normalized growth,"locus YCL029C, strain bik1, stronger effect = lower value",0.99
same,normalized growth,"locus YCL069W, strain vba3, stronger effect = lower value",0.972
same,normalized growth,"locus YCR088W, strain abp1, stronger effect = lower value",0.951
same,normalized growth,"locus YDL005C, strain med2, stronger effect = lower value",0.968
same,normalized growth,"locus YDL035C, strain GPR1, stronger effect = lower value",1.03
same,normalized growth,"locus YDL040C, strain nat1, stronger effect = lower value",0.955
same,normalized growth,"locus YDL074C, strain BRE1, stronger effect = lower value",0.985
same,normalized growth,"locus YDL101C, strain DUN1, stronger effect = lower value",1.01
same,normalized growth,"locus YDL134C, strain PPH21, stronger effect = lower value",0.988
same,normalized growth,"locus YDL185W, strain tfp1, stronger effect = lower value",0.994
same,normalized growth,"locus YDL192W, strain arf1, stronger effect = lower value",0.989
same,normalized growth,"locus YDR001C, strain nth1, stronger effect = lower value",0.948
same,normalized growth,"locus YDR069C, strain doa4, stronger effect = lower value",0.949
same,normalized growth,"locus YDR101C, strain arx1, stronger effect = lower value",0.981
same,normalized growth,"locus YDR137W, strain rgp1, stronger effect = lower value",0.832 (active)
same,normalized growth,"locus YDR150W, strain NUM1, stronger effect = lower value",1.01
same,normalized growth,"locus YDR159W, strain sac3, stronger effect = lower value",0.952
same,normalized growth,"locus YDR162C, strain NBP2, stronger effect = lower value",1.01
same,normalized growth,"locus YDR195W, strain ref2",1.03
same,normalized growth,"locus YDR297W, strain sur2, stronger effect = lower value",0.957
same,normalized growth,"locus YDR318W, strain mcm21, stronger effect = lower value",0.981
same,normalized growth,"locus YDR334W, strain swr1, stronger effect = lower value",0.947
same,normalized growth,"locus YDR335W, strain msn5, stronger effect = lower value",0.973
same,normalized growth,"locus YDR388W, stronger effect = lower value",0.986
same,normalized growth,"locus YDR392W, strain spt3, stronger effect = lower value",0.615 (active)
same,normalized growth,"locus YDR502C, strain sam2, stronger effect = lower value",0.988
same,normalized growth,"locus YEL003W, strain gim4, stronger effect = lower value",0.964
same,normalized growth,"locus YEL037C, strain rad23, stronger effect = lower value",0.959
same,normalized growth,"locus YEL061C, strain CIN8 (second series), stronger effect = lower value",0.957
same,normalized growth,"locus YEL061C, strain CIN8, stronger effect = lower value",1
same,normalized growth,"locus YER015W, strain faa2, stronger effect = lower value",0.964
same,normalized growth,"locus YER016W, strain bim1, stronger effect = lower value",0.973
same,normalized growth,"locus YER110C, stronger effect = lower value",0.993
same,normalized growth,"locus YER111C, strain swi4, stronger effect = lower value",0.958
same,normalized growth,"locus YER155C, strain BEM2 (second series), stronger effect = lower value",0.748 (active)
same,normalized growth,"locus YER155C, strain BEM2, stronger effect = lower value",1
same,normalized growth,"locus YER167W, strain BCK2, stronger effect = lower value",1.01
same,normalized growth,"locus YFR010W, strain ubp6, stronger effect = lower value",0.961
same,normalized growth,"locus YGL078C, strain dbp3, stronger effect = lower value",0.98
same,normalized growth,"locus YGL086W, strain mad1, stronger effect = lower value",0.987
same,normalized growth,"locus YGL167C, strain pmr1, stronger effect = lower value",0.947
same,normalized growth,"locus YGL173C, strain kem1, stronger effect = lower value",0.977
same,normalized growth,"locus YGL227W, strain vid30, stronger effect = lower value",0.935
same,normalized growth,"locus YGL240W, strain doc1, stronger effect = lower value",0.949
same,normalized growth,"locus YGL248W, strain PDE1, stronger effect = lower value",1.01
same,normalized growth,"locus YGL253W, strain hxk2, stronger effect = lower value",0.948
same,normalized growth,"locus YGR078C, strain PAC10, stronger effect = lower value",0.987
same,normalized growth,"locus YGR135W, strain pre9, stronger effect = lower value",0.986
same,normalized growth,"locus YGR229C, strain SMI1, stronger effect = lower value",0.98
same,normalized growth,"locus YGR252W, strain gcn5, stronger effect = lower value",0.976
same,normalized growth,"locus YHR013C, strain ard1, stronger effect = lower value",1.07
same,normalized growth,"locus YHR027C, strain rpn1, stronger effect = lower value",0.966
same,normalized growth,"locus YHR030C, strain SLT2, stronger effect = lower value",1.01
same,normalized growth,"locus YHR079C, strain IRE1 (second series), stronger effect = lower value",0.991
same,normalized growth,"locus YHR094C, strain hxt1, stronger effect = lower value",0.983
same,normalized growth,"locus YHR129C, strain ARP1, stronger effect = lower value",0.995
same,normalized growth,"locus YHR142W, strain chs7, stronger effect = lower value",0.847 (active)
same,normalized growth,"locus YHR200W, strain rpn10, stronger effect = lower value",0.986
same,normalized growth,"locus YIL066C, strain RNR3, stronger effect = lower value",0.991
same,normalized growth,"locus YIL073C, strain SPO22, stronger effect = lower value",0.961
same,normalized growth,"locus YIL125W, strain kgd1, stronger effect = lower value",0.981
same,normalized growth,"locus YIR030C, strain dcg1, stronger effect = lower value",0.991
same,normalized growth,"locus YJL092W, strain hpr5, stronger effect = lower value",0.959
same,normalized growth,"locus YJL095W, strain BCK1 (second series), stronger effect = lower value",0.949
same,normalized growth,"locus YJL095W, strain BCK1, stronger effect = lower value",0.973
same,normalized growth,"locus YJL115W, strain asf1, stronger effect = lower value",0.971
same,normalized growth,"locus YJL129C, strain trk1, stronger effect = lower value",0.921
same,normalized growth,"locus YJL134W, strain LCB3, stronger effect = lower value",1.01
same,normalized growth,"locus YJL154C, strain vps35, stronger effect = lower value",0.937
same,normalized growth,"locus YJL164C, strain tpk1, stronger effect = lower value",0.914 (active)
same,normalized growth,"locus YJL166W, strain qcr8, stronger effect = lower value",0.961
same,normalized growth,"locus YJL168C, strain set2, stronger effect = lower value",0.988
same,normalized growth,"locus YJL187C, strain SWE1 (second series), stronger effect = lower value",0.996
same,normalized growth,"locus YJR043C, strain POL32, stronger effect = lower value",1.02
